The values that follow come from PubChem BioAssay (NCATS).

Several values for one entry are separate records, joined by “and”; a condition that tells them apart may be missing. Equal values may be shown once. Unmarked numbers belong to inactive results. Results filed as inconclusive are left out. Activity calls are given as the source filed them. Unless noted, calls come from the whole dose curve; as a rule, active = well fitted curve in the direction sought with a large enough effect; inconclusive = small, poorly fitted or top-dose-only effect, or another doubt; inactive = no such curve, though single readings can be large; an effect the other way counts as inactive or inconclusive.

In one assay the test system is CAOV3. Briefly: Primary qHTS to identify gynecologic anti-cancer compounds using libraries of approved drugs and bioactive compounds (AID 1345084). Note: % is set by controls: 0 for no effect and ±100 for the full control effect; nearly all actives have a fitted effect of over 55% in size. The conditions noted are these: Gynecologic cancer cell panel viability, ATPlite luminescence, 48 h; series mostly up to 57.5 µM. The method in brief: (§1)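 Cytotoxicity screen measuring ATP content by luciferase luminescence. Each compound is applied at five concentrations for 48 h at 37 C with 5% CO2.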
(qHTS replaces the single test concentration by a dilution series.)

The test system of a further assay is CASKI. The assay is described as above. The conditions noted are these: Gynecologic cancer cell panel viability, ATPlite luminescence, 48 h; series mostly up to 57.5 µM. An outline of the steps:
as §1
Background: In ATP-based viability assays light output follows the ATP content of the culture.

A further assay deals with Es-2. The assay is described as above. The conditions noted are these: Gynecologic cancer cell panel viability, ATPlite luminescence, 48 h; series mostly up to 57.5 µM. An outline of the steps:
as §1

The next assay deals with HeLa. Described as above. The conditions noted are these: Gynecologic cancer cell panel viability, ATPlite luminescence, 48 h; series mostly up to 57.5 µM. The method in brief:
as §1

A further assay deals with Hek293T. The description is as above. The conditions noted are these: Gynecologic cancer cell panel viability, ATPlite luminescence, 48 h, control line for the selectivity index; series mostly up to 57.5 µM. An outline of the steps:
as §1

In the next assay the test system is JEG-3. The assay is described as above. The conditions noted are these: Gynecologic cancer cell panel viability, ATPlite luminescence, 48 h; series mostly up to 57.5 µM. The method in brief:
as §1

The subject of another assay is OV90. The assay is described as above. The conditions noted are these: Gynecologic cancer cell panel viability, ATPlite luminescence, 48 h; series mostly up to 57.5 µM. An outline of the steps: as §1
In a further assay the test system is PA-1. The assay is described as above. The conditions noted are these: Gynecologic cancer cell panel viability, ATPlite luminescence, 48 h; series mostly up to 57.5 µM. The method in brief:
as §1

A further assay relates to SKOV3. The assay is described as above. The conditions noted are these: Gynecologic cancer cell panel viability, ATPlite luminescence, 48 h; series mostly up to 57.5 µM. The method in brief:
as §1

A further assay deals with Tov-21-G. Described as above. The conditions noted are these: Gynecologic cancer cell panel viability, ATPlite luminescence, 48 h; series mostly up to 57.5 µM. The method in brief: as §1
For the next assay, the system named is Tov112D. The description is as above. The conditions noted are these: Gynecologic cancer cell panel viability, ATPlite luminescence, 48 h; series mostly up to 57.5 µM. The method in brief:
as §1

Assay [1] can be described thus: Drug repurposing screens with cells derived from glioblastoma tumor samples (AID 1345199). For activity, negative = cell killing: % is set by controls: 0 for no effect and ±100 for the full control effect. Note: nearly all actives have a fitted effect of over 40% in size. Note: potency is the fitted concentration of half-maximal effect. The conditions noted are these: GBM patient neurospheres viability, ATP luminescence, 48 h. The method in brief: (§2)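 Primary testing used CD133+ neurospheres from four GBM patients, seven concentrations, 48 h exposure and ATP-based viability; confirmation added three slower-growing patient lines.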

For another assay, the system named is astro. The assay is described as above. The conditions noted are these: viability, ATP luminescence, 48 h; series mostly up to 45.9 µM. The method in brief:
as §2

Assay [2] deals with Nuclear receptor subfamily 1 group I member 2 (Rattus norvegicus) (UniProt Q9R1A7). As to the kind of experiment: qHTS assay for small molecule activators of the rat pregnane X receptor (rPXR) signaling pathway (AID 651751; call rule not given here; note: 0% is about no effect). The conditions noted are these: rPXR reporter cells, luciferase (One-Glo), 24 h.
Nuclear receptor subfamily 1 group I member 2 (Rattus norvegicus), sequence (Q9R1A7 whole entry, looked up): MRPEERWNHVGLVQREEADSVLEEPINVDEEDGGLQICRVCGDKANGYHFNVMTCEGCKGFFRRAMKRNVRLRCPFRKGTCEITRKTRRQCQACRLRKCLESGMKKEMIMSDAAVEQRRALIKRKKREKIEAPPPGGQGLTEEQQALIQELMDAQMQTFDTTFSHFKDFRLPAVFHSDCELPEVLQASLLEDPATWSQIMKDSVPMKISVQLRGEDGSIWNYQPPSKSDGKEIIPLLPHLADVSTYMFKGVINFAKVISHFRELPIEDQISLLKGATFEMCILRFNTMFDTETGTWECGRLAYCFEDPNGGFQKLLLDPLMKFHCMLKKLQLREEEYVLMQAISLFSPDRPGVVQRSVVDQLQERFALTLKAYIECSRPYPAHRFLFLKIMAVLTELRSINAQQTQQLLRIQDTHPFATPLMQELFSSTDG
A short description of assay [3]: qHTS assay for small molecule activators of the human pregnane X receptor (PXR) signaling pathway (AID 720659; call rule not given here; note: 0% is about no effect). The conditions noted are these: DPX-2 HepG2 CYP3A4-luciferase, 24 h; series mostly up to 92.3 µM.
[4] abbreviates: at 45.9 µM (top of the series), tumour line B.
The mark [5] stands for this setting: at 45.9 µM (top of the series), tumour line D.

With `CC(=O)[C@H]1CC[C@H]2[C@@H]3CC[C@H]4C[C@](C)(O)CC[C@]4(C)[C@H]3CC[C@]12C`, the Potency entry in the assay with CAOV3, in the assay on CASKI, in the assay with Es-2, with HeLa, with Hek293T and with JEG-3 was “inactive” in each case. For the same molecule, the Potency entry in the assay with OV90, in the assay with PA-1, in the assay on SKOV3, with Tov-21-G, in the assay with Tov112D and in the assay with astro was “inactive” in each case. In addition, the activity, negative = cell killing in assay [1] (setting [4]) was -20.7%.
In the case of `CCN(CC)CCN1C(=O)CN=C(c2ccccc2F)c2cc(Cl)ccc21`, the Potency entry in the assay on CAOV3, in the assay on CASKI, with Es-2, in the assay on HeLa, in the assay on Hek293T and in the assay on JEG-3 was “inactive” throughout. Further, the Potency result in the assay with OV90, with PA-1, in the assay with SKOV3, in the assay with Tov-21-G, with Tov112D and with astro was “inactive” throughout. Further, the activity, negative = cell killing in assay [1] (setting [4]) was -20.2%. Further, the Potency in assay [1] (tumour line A) was 14.1 µM (active).
Consider `C=CCN1CC[C@]23c4c5ccc(O)c4O[C@H]2C(=O)CC[C@@]3(O)[C@H]1C5`, for which the Potency entry with CAOV3, in the assay with CASKI, with Es-2, with HeLa, with Hek293T and with JEG-3 was “inactive” in each case. Besides, the Potency entry with OV90, in the assay on PA-1, with SKOV3, in the assay on Tov-21-G, in the assay with Tov112D and in the assay with astro was “inactive” throughout. Besides, the activity, negative = cell killing in assay [1] (setting [5]) was -22.2%; in [1] (at 46 µM (top of the series), tumour line A) it was 15.9%.
Regarding `CCCC(C)(COC(N)=O)COC(=O)NC(C)C` (configuration not stated), the Potency entry in the assay on CAOV3, in the assay on CASKI, with Es-2, with HeLa, in the assay on Hek293T and in the assay with JEG-3 was “inactive” in each case. In addition, the Potency result in the assay with OV90, in the assay on PA-1, in the assay with SKOV3, in the assay on Tov-21-G, in the assay on Tov112D and in the assay on astro was “inactive” each time. Further, the activity, negative = cell killing in [1] (setting [4]) was -7.57%; in assay [1] (setting [5]), -17.6%. The max response in assay [2] is 6.19% and 1.57%.
In the case of `Cn1c(CCCC(=O)O)nc2cc(N(CCCl)CCCl)ccc21`, the Potency entry with CAOV3, with CASKI, in the assay with Es-2, in the assay on HeLa, in the assay with Hek293T and in the assay with JEG-3 was “inactive” throughout. The Potency result in the assay with OV90, in the assay with PA-1, with SKOV3, in the assay on Tov-21-G, in the assay on Tov112D and in the assay with astro was “inactive” throughout. Besides, the activity, negative = cell killing in [1] (setting [4]) was -8.98%; in assay [1] (setting [5]) it was -16.3%.
Take `C[C@]12C/C(=C/O)C(=O)C[C@@H]1CC[C@@H]1[C@@H]2CC[C@@]2(C)[C@H]1CC[C@]2(C)O`: the Potency result in the assay on CAOV3, in the assay on CASKI, in the assay on Es-2, with HeLa, in the assay on Hek293T and in the assay with JEG-3 was “inactive” in each case. Also, the Potency result in the assay on OV90, in the assay on PA-1, in the assay with SKOV3, in the assay on Tov-21-G, in the assay with Tov112D and in the assay with astro was “inactive” throughout. The activity, negative = cell killing in [1] (setting [4]) is -10.4%; in [1] (setting [5]) it was -15.9%. In addition, in [2], the max response was -5.34% and -0.621%. Moreover, the outcome in [3] was inactive.
`Oc1cccc2cccnc12`: the Potency entry with CAOV3, in the assay with CASKI, with Es-2, in the assay on HeLa, with Hek293T and in the assay on JEG-3 was “inactive” each time. Moreover, the Potency result in the assay on OV90, in the assay on PA-1, in the assay on SKOV3, in the assay on Tov-21-G and in the assay on Tov112D was “inactive” each time. The activity, negative = cell killing in assay [1] (setting [4]) was -22.3%; in assay [1] (setting [5]), -9.58%. The molecule was called inactive in [3].
For the molecule `CC(C)(N)Cc1ccc(Cl)cc1`, the Potency result with CAOV3, in the assay with CASKI, with Es-2, in the assay with HeLa, with Hek293T and in the assay with JEG-3 was “inactive” in each case. In addition, the Potency result in the assay on OV90, in the assay with PA-1, with SKOV3, with Tov-21-G, with Tov112D and in the assay with astro was “inactive” each time. The values for the activity, negative = cell killing in [1] (setting [4]) and in assay [1] (setting [5]) were -10.8% and -8.85%, respectively.
For the molecule `Cc1ccc(S(=O)(=O)N[C@@H](CCCCN)C(=O)CCl)cc1`, the Potency entry in the assay with CAOV3, with CASKI, with Es-2, in the assay on HeLa, in the assay with Hek293T and with JEG-3 was “inactive” throughout. The Potency entry with OV90, with PA-1, with SKOV3, in the assay on Tov-21-G, in the assay on Tov112D and in the assay on astro was “inactive” each time. For the same molecule, in [1] (setting [4]), the activity, negative = cell killing was -22.5%.
With `O=c1oc2ccccc2c(O)c1C(CC(O)c1ccc(-c2ccc(Br)cc2)cc1)c1ccccc1` (configuration not stated), the Potency result with CAOV3, with CASKI, in the assay with Es-2, in the assay with HeLa, with Hek293T and in the assay with JEG-3 was “inactive” throughout. Also, the Potency result in the assay on OV90, in the assay on PA-1, in the assay with SKOV3, in the assay with Tov-21-G and with Tov112D was “inactive” throughout. In [1] (setting [4]), the activity, negative = cell killing is -19.7%. For the same molecule, the max response in assay [2] is -13.3%. Also, in assay [3], the molecule was called inactive.
With `FC(F)(F)c1cccc(C2=CCN(CCc3ccc4ccccc4c3)CC2)c1`, the Potency entry with CAOV3, with CASKI, in the assay on Es-2, in the assay with HeLa, in the assay on Hek293T and in the assay with JEG-3 was “inactive” throughout. Also, the Potency result in the assay with OV90, with PA-1, with Tov-21-G, with Tov112D and with astro was “inactive” each time.
Take `O=C1NCN(c2ccccc2)C12CCN(CC1COc3ccccc3O1)CC2` (configuration not stated): the Potency result with CAOV3, with CASKI, with Es-2, in the assay with HeLa, with Hek293T and with JEG-3 was “inactive” throughout. Further, the Potency result with OV90, in the assay with PA-1, in the assay on SKOV3, in the assay with Tov-21-G, in the assay on Tov112D and in the assay with astro was “inactive” in each case. Further, the activity, negative = cell killing in assay [1] (setting [4]) was -6.74%. Besides, the Potency in assay [1] (tumour line A) is 12.6 µM (active).
`Clc1cccc(N2CCNCC2)c1`: the Potency result with CAOV3, with CASKI, in the assay on Es-2, in the assay with HeLa, in the assay on Hek293T and in the assay with JEG-3 was “inactive” each time. For the same molecule, the Potency result in the assay on OV90, with PA-1, in the assay with SKOV3, in the assay on Tov-21-G, in the assay with Tov112D and in the assay on astro was “inactive” in each case. For the same molecule, the activity, negative = cell killing in assay [1] (setting [4]) is -20%. Also, the Potency in [1] (tumour line A) is 35.5 µM (active).
`C[C@]12CCC(=O)C(O)=C1CC[C@@H]1[C@@H]2CC[C@]2(C)C(=O)CC[C@@H]12`: the Potency entry with CAOV3, with CASKI, in the assay with Es-2, in the assay with HeLa, with Hek293T and in the assay on JEG-3 was “inactive” throughout. Besides, the Potency result in the assay on OV90, in the assay on PA-1, with SKOV3, in the assay with Tov-21-G, in the assay on Tov112D and in the assay with astro was “inactive” throughout. For the same molecule, in assay [2], the max response was 2.3%.
Consider `CCN(C(C)=O)c1cccc(-c2ccnc3c(C#N)cnn23)c1`, for which the Potency result with CAOV3, with CASKI, in the assay with Es-2, in the assay on HeLa, in the assay with Hek293T and in the assay with JEG-3 was “inactive” in each case. In addition, the Potency result in the assay on OV90, with PA-1, in the assay with SKOV3, with Tov-21-G, in the assay on Tov112D and with astro was “inactive” throughout. The results for the activity, negative = cell killing in assay [1] (setting [4]) and in assay [1] (setting [5]) were -13.5% and -2.81%, respectively.
